A selection: hits, their analogues and other compounds. The true share with any hit is near 1.9%.
ERK EGF block = qHTS Assay for Inhibitors of the ERK Signaling Pathway using a Homogeneous Screening Assay; Stimulation with EGF; HEK293-V1b, EGF-stimulated phospho-ERK AlphaScreen; Potency, µM (series often up to 11.5 µM), for inactives: at the top dose activity change, negative = inhibition, hits mostly inhibitors; hit rate 0.41% among 130,000; AID 1454, 2008;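 further: plate controls were stimulated vehicle wells for no effect and unstimulated vehicle basal for full effect; nearly all actives have a fitted effect of over 55% in size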
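Compounds are titrated over HEK293-V1b cells kept overnight in 1% FBS. After 30 min at 37C, EGF (25 nM final) triggers ERK phosphorylation for 5 min, measured by AlphaScreen in lysates.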
HTT cytoprotect = qHTS Multiplex Assay to Identify Dual Action Probes in a Cell Model of Huntington: Cytoprotection (ATP); Potency, µM (top dose mostly 56.4 µM), for the others: cytoprotection (ATP increase), actives largely listed as activators; hit rate 0.14% among 230,000; AID 1471, 2008; PC12 HTT-Q103 induced, cytoprotection, ATP luminescence, 40 h; further: % of control where 0% means no effect; nearly all actives have a fitted effect of over 45% in size
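Huntington model: PC12 line, ecdysone-inducible HTTQ103 exon1–GFP, tebufenozide 100 nM. Test articles in a dose series. Endpoint luminescence from cellular ATP.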
HTT aggregate = qHTS Multiplex Assay to Identify Dual Action Probes in a Cell Model of Huntington: Aggregate Formation (GFP); PC12 HttQ103-GFP aggregates, Acumen cytometry, 40 h; hit rate 1.1% among 220,000; Potency, µM (highest dose often 46.1 µM), inactives show at the top dose activity change, negative = inhibition, most hits filed as inhibitors; further: on the % scale 0 is the no-effect control and ±100 the full control effect; nearly all actives have a fitted effect of over 60% in size
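PC12/HTTQ103-GFP, ecdysone-inducible; teb 100 nM; cpd qHTS titration; GFP aggregates read on laser cytometer, Ex 488/Em 500-530 nm.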
IMPase Li cell = qHTS Assay for Identifying the Cell-Membrane Permeable IMPase Inhibitors: Potentiation with Lithium; CHO-M1 cells, IP1 TR-FRET (IP-One), carbachol + lithium; Potency, µM (doses to about 59.4 µM), without a hit: at the top dose activity, negative = IMPase inhibition, usual class: inhibitors; hit rate 0.35% among 210,000; AID 1457, 2008;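 further: IP1 builds up when IMPase is blocked and the TR-FRET signal falls; plate controls were basal vehicle for no effect and high inhibitor control for full effect; nearly all actives have a fitted effect of over 50% in size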
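CHO cells stably expressing M1 receptor (2000/well, cultured 16–30 h) treated 30 min at 37C with compound plus low lithium. Cytosolic IP1 by TR-FRET (665/620 ratio and 620 channel) after 10 min lysis; AC50 by Hill fit.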
NPSR antagonist = qHTS Assay for Antagonists of the Neuropeptide S Receptor: cAMP Signal Transduction | Q6W5P4 | CHO-NPSR cells, cAMP TR-FRET, antagonist mode | Potency, µM (series often up to 38.3 µM), without a hit: at the highest dose activity change, negative = inhibition, most hits filed as inhibitors | hit rate 1% among 220,000; further: on the % scale 0 is the no-effect control and ±100 the full control effect; nearly all actives have a fitted effect of over 50% in size
Target sequence (Q6W5P4 whole entry, looked up): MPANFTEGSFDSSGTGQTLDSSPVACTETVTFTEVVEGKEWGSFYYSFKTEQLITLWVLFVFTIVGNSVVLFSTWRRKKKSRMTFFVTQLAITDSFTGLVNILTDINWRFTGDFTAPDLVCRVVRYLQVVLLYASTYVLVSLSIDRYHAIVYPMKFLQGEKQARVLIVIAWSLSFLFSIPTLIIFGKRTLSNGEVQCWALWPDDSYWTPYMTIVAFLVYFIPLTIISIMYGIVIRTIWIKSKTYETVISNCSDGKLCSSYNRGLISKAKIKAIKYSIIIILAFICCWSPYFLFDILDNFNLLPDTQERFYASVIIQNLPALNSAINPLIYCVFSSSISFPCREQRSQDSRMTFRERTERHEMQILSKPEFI
Starred values were filed as active, the others as inactive; ? = inconclusive; . = not tested or not shown; ! = not confirmed by another sample; [ ] = another dose, or the depositor's remark. The call rests on the fitted dose curve; in most records, active means well fitted curve in the direction sought with a large enough effect; inconclusive means small, poorly fitted or top-dose-only effect, or another doubt; inactive means no such curve, though single readings can be large; an effect the other way counts as inactive or inconclusive. Potency means the concentration at half of the fitted maximal effect.

SMILES | ERK EGF block | HTT cytoprotect | HTT aggregate | IMPase Li cell | NPSR antagonist
CC[n+]1c(/C=C/C=C/c2ccc(N(C)C)cc2)sc2ccccc21 | 16µM* | -51%[10 µM] | ? | . | ?
CC(=O)[C@H]1CC[C@H]2[C@@H]3CCC4=CC(=O)CC[C@]4(C)[C@H]3CC[C@]12C | 14µM*! | 1%[1.9 µM] | -21% | 6% | -25%
CCC(=O)OC1CCC2C3CCc4cc(O)ccc4C3CC[C@]12C (stereo not given in full) | ? | . | . | 25% | .
CC1CC[C@@]2(OC1)OC1C(O)C3C4CC[C@H]5CC(O[C@@H]6O[C@@H](CO)[C@H](OC7OC(CO)C(O)C(OC8OCC(O)C(O)[C@H]8O)[C@@H]7O[C@@H]7OC(CO)[C@H](O)[C@@H](O[C@@H]8OC(CO)C(O)C(O)C8O)C7O)C(O)C6O)C(O)C[C@]5(C)C4CC[C@]3(C)C1C2C (stereo not given in full) | 7.1µM* | -339% | . | 43% | .
FC(F)(F)c1cccc(C2=CCN(CCc3ccc4ccccc4c3)CC2)c1 | . | 24% | 9% | . | .
CC(=O)OC[C@]12CCC(C)=C[C@H]1O[C@@H]1[C@H](O)[C@@H](OC(C)=O)[C@@]2(C)[C@]12CO2 | -8%[57.5 µM] | -76%[10 µM] | 0.1µM* | . | -38%
O=c1ccc2cc(OC3OC(CO)C(O)C(O)C3O)c(O)cc2o1 (stereo not given) | 18% | -8%[1.9 µM] | . | 10µM* | .
C=C[C@@H]1CN2CC[C@H]1CC2[C@H](O)c1ccnc2ccccc12 (stereo not given in full) | . | . | . | -1% | .
CN(C)[C@@H]1C(=O)C(C(N)=O)=C(O)[C@@]2(O)C(=O)C3=C(O)c4c(O)cccc4[C@@](C)(O)[C@H]3[C@H](O)[C@@H]12 | 0%[57.5 µM] | -12% | -12% | 10µM*! | -16%
CCC(=NCCN1CCCCC1)c1c(O)n(C)c(=O)n(C)c1=O | . | 6% | 8% | 21%[38.3 µM] | 8%[46.1 µM]
COCCCn1c(N)c(C(=O)NCCC(C)C)c2nc3ccccc3nc21 | . | -24%[0.074 µM] | ? | -1%[38.3 µM] | 10µM*
CCCCOCCCn1c(N)c(C(=O)OCCOC)c2nc3ccccc3nc21 | . | 7% | 13µM* | -30%[38.3 µM] | -15%[46.1 µM]
N[C@]1(C(=O)O)CC[C@@H](C(=O)O)C1 | . | -7%[1.9 µM] | . | . | .
Cc1nn(Cc2ccccc2Cl)c(Cl)c1C(=O)O | 4% | -29% | -3% | 5% | -1%
C[C@H]1CC[C@@H]2[C@@H](C)[C@H]3[C@H](C[C@H]4[C@@H]5CC=C6CC(O[C@@H]7O[C@H](CO)[C@H](O)[C@H](O[C@@H]8O[C@H](CO)[C@@H](O)[C@H](O)[C@H]8O)[C@H]7O[C@H]7O[C@@H](C)[C@H](O)[C@@H](O)[C@H]7O)CC[C@]6(C)[C@H]5CC[C@]34C)N2C1 (stereo not given in full) | . | -102% | 22µM* | 38% | .
CN1[C@@H]2CC[C@H]1CC(O[C@@H](c1ccccc1)c1ccccc1N)C2 (stereo not given in full) | . | 20%[1.9 µM] | . | . | .
CN(C)CCC(C#N)(c1ccccc1)c1ccccc1 | . | 4%[10 µM] | . | 17% | .
Cc1ccc(N2C(=O)NC(=O)/C(=C\c3cc(C)n(-c4sc5c(c4C#N)CCCC5)c3C)C2=O)cc1 | 0% | 2%[10 µM] | 11% | 11% | -11%
CC(=O)OC[C@]12C[C@H](OC(=O)CC(C)C)C(C)=C[C@H]1O[C@H]1[C@H](O)[C@@H](OC(C)=O)[C@@]2(C)[C@]12CO2 | -3% | -320% | . | 8% | .
C[C@@H]1CC[C@H]2[C@@H](C)C(=O)O[C@@H]3OC4(C)CC[C@@H]1C32OO4 (stereo not given in full) | -14% | -154% | 3.2µM* | -5% | .
CC1CC[C@@]2(OC1)O[C@@H]1[C@@H](O)[C@H]3C4CC[C@H]5C[C@@H](O[C@@H]6O[C@H](CO)[C@H](O[C@@H]7O[C@H](CO)[C@@H](O)[C@H](O[C@@H]8OC[C@@H](O)[C@H](O)[C@H]8O)[C@H]7O[C@@H]7O[C@H](CO)[C@@H](O)[C@H](O[C@@H]8O[C@H](CO)[C@@H](O)[C@H](O)[C@H]8O)[C@H]7O)[C@H](O)[C@H]6O)[C@H](O)C[C@]5(C)C4CC[C@]3(C)[C@H]1[C@@H]2C (stereo not given in full) | -3% | -25%[1.9 µM] | . | 28% | .
CN(C)c1ccc(/C=C/C=C/c2sc3ccccc3[n+]2C)cc1 | ? | -49%[10 µM] | ? | . | ?
Cc1cc(/C=C2/C(=O)NC(=O)N(Cc3ccco3)C2=O)c(C)n1-c1ccccc1 | 6% | . | 13% | 4% | -11%
Ic1c(C2=CCCCC2)[se]c2ccccc12 | . | -23% | . | 0% | .
Cc1cc[c]([Sb]2[O]C([C@H](O)[C@H](O)C(=O)O)[C@@H](CO)[O]2)cc1 (stereo not given in full) | . | . | . | -3% | .
SMILES | ERK EGF block | HTT cytoprotect | HTT aggregate | IMPase Li cell | NPSR antagonist
CCCCCCn1c(N)c(C(=O)NCCN2CCOCC2)c2nc3ccccc3nc21 | . | -27%[0.074 µM] | 32µM* | 5%[38.3 µM] | ?
CC(=O)Nc1ccc(S(=O)(=O)N(C)CCOCc2ccccc2)cc1 | . | 3% | 11µM* | 36%[38.3 µM] | 17%[46.1 µM]
COc1cc2c(cc1OC)[C@@]13CCN4C=C5CCO[C@H]6CC(=O)N2[C@@H]1C6[C@H]5C[C@H]43 (stereo not given in full) | . | . | . | -2% | .
O=C1NC(=S)N(Cc2ccco2)C(=O)/C1=C\c1cccs1 | 2% | ? | -2% | -1% | -15%
O=C1NC(=O)N(c2ccccc2)C(=O)/C1=C\c1ccc2c3c(cccc13)CC2 | -14% | 14%[10 µM] | -9% | -10% | -24%[46.1 µM]
CN1CCC[C@@H]1c1cccnc1.O=C(O)c1ccccc1O.O=C([OH2+])c1ccccc1O.O=C([OH2+])c1ccccc1O.O=C([OH2+])c1ccccc1O.[Mn] | . | -9%[10 µM] | . | -7% | .
COc1ccccc1N1C(=O)NC(=O)/C(=C/c2ccc3c4c(cccc24)CC3)C1=O | . | 6%[10 µM] | 18% | . | 10µM*
COc1cc(/C=C/C(=O)c2c(O)n(CCc3ccccc3)c(=O)[nH]c2=O)ccc1O | 0% | -2%[10 µM] | 36%[9.22 µM] | 14% | 10µM*
N[C@@H](Cc1cc(O)c(O)cc1O)C(=O)O | . | -2%[1.9 µM] | . | . | .
c1ccc([Se]c2c(-c3ccccc3)[se]c3ccccc23)cc1 | . | -43% | . | 5.6µM* | .
CCCCC[CH2][Hg][S]C1=C2N=CNC2NC(N)=N1 (stereo not given) | . | . | . | 19% | .
C[C@@]12CC[C@H]3[C@@H](CC[C@@H]4C[C@H](O)CC[C@]43C)[C@H]1CC[C@H]2O | . | -16%[1.9 µM] | . | . | .
Cc1ccc(/C=C2\C(=O)NC(=S)N(c3ccccc3F)C2=O)s1 | 20µM* | -11%[10 µM] | 0% | 34% | 5µM*

Screens: PubChem, National Center for Advancing Translational Sciences (NCATS)
